Results taken from ChEMBL document CHEMBL4888484, “Replenishing the malaria drug discovery pipeline: Screening and hit evaluation of the MMV Hit Generation Library 1 (HGL1) against asexual blood stage Plasmodium falciparum ,using a nano luciferase reporter read-out” (2022).
About 410 (8.5%) of roughly 4,800 compounds showed an effect of 50% or more. This excerpt belongs to a sample that is enriched for strong results.

Tested on: Plasmodium falciparum
Test: Confirmatory screen in NF54 pLDH assay, in single point, at 2uM, 72h
Format: functional, Erythrocyte
Settings: timepoint 72 hour

Row | SMILES | % Inhibition [%]
1 | Cn1c(=O)c2c(-c3ccc(Cl)cc3)n(-c3cccc4cccc(N)c34)cc2n(C)c1=O | 91
2 | CCn1ncc(-c2cc(C(F)(F)F)c3c(C(C)C)nn(-c4ccc(F)cc4)c3n2)c1C | -1
3 | Cn1cc(Cl)c(C(=O)Nc2cccc(S(=O)(=O)N3CCOCC3)c2)n1 | 13
4 | Cc1cc(C)n(C(=O)CNC(=O)c2ccccn2)n1 | 14
5 | O=C(CN1C(=O)N[C@H](c2ccc(F)cc2)C1=O)Nc1ccc2c(c1)OCCO2 | 5
6 | O[C@](C#CCN1CCOCC1)(c1ccccc1)C1CC1 | 14
7 | Cc1nn(-c2nc3ccccc3[nH]2)c(O)c1Cc1ccccc1 | 17
8 | O=C(Cn1c(Cc2ccc(Cl)cc2)nc2ccccc21)Nc1ccccc1 | 9
9 | CCOc1c(CNC(C)(C)CC(C)(C)C)cccc1OC | 5
10 | COc1cc(C(=O)Nc2nnc(-c3ccc(C)s3)[nH]2)on1 | 9
11 | O=C(CNC(=O)c1ccc(C(F)(F)F)cc1)Nc1cnc2c(c1)COCC2 | 4
12 | CCOc1c(Br)cc(Cl)cc1NCC(=O)NC(=O)NC | 14
13 | COc1cccc(S(=O)(=O)N(C)[C@H]2CCc3n[nH]c(=O)n3CC2)c1 | 1
14 | O=S(=O)(c1cccnc1)N(CC1CCCCC1)c1cnccn1 | 10
15 | CC(=O)c1ccc(C(C)(C)C)cc1NC(=O)C(C)C | 8
16 | COC(=O)C12CCC(C(=O)NC[C@H]3CCCOC3)(CC1)CC2 | 2
17 | Cc1cc(C)n(-c2ccc(N3CC4CCC3C4)nc2)n1 (centres undefined) | -2
18 | COc1cc(NC(=O)c2cc(-c3cccc4ccccc34)[nH]n2)cc(OC)c1OC | 10
19 | COc1ccc(NC(=O)[C@@H](c2cc(OC)c(OC)c(OC)c2)N(Cc2ccccc2)C(=O)Cn2nnc3ccccc32)cc1 | -15
20 | CCn1c(C)c(C)c2cc(C(=O)Nc3cccc(S(=O)(=O)N4CCOCC4)c3)ccc21 | 4
21 | Cc1ccccc1[C@H]1CCN(c2ccc(NC(=O)c3ccc(Cl)cc3)c(C(=O)O)c2)C1 | -17
22 | CC(C)(C)c1ccc(C(=O)N[C@H]2CCCC[C@@H]2NC(=O)c2ccc(C(C)(C)C)cc2)cc1 | 2
23 | Brc1ccc(Oc2ncc(CN3CCOCC3)s2)cc1 | 7
24 | CCc1nc(C(=O)N2C[C@@H]3CCCN(C(=O)c4coc(CC)n4)[C@@H]3C2)co1 | 0
25 | Cc1nn(C)c(Cl)c1CNCc1ccc(N2CCCCC2)nc1 | -13
26 | OCCNCc1ccc(Cl)cc1Cl | 6

Row | SMILES | % Inhibition [%]
27 | Cc1c2c(C(F)(F)F)cc(=O)n(CCC(=O)Nc3ncc(Cl)cc3Cl)c2nn1C | -7
28 | O=C(NC1CC1C1CCCCC1)N1CCS(=O)(=O)CC1 (centres undefined) | -4
29 | Cc1ccc(Cn2c(=O)c(C(=O)NCc3ccc4c(c3)OCO4)nn(-c3ccc(C(C)C)cc3)c2=O)cc1 | 52
30 | COc1ccc(-c2cc3n(n2)C[C@@](C)(C(=O)NCc2ccccc2)N(Cc2ccc4c(c2)OCO4)C3=O)cc1 | 39
31 | c1ccc(Nc2nc(-c3ccccc3)cc(-c3ccccc3)n2)cc1 | 5
32 | CCC(CC)(NCC(=O)NC1CC1)c1ccc(Cl)cc1 | -1
33 | Cc1ccc(F)cc1NC(=O)N1CCC12CCC2 | 11
34 | COc1ccc2cccc(NC(=O)c3cc(-c4cc(OC)c(OC)c(OC)c4)n[nH]3)c2n1 | 51
35 | Cc1cc[n+]2c(-c3ccccc3)cc(-c3ccccc3)nc2c1 | 50
36 | COc1ccnc(CN2CCC[C@H](c3nc(-c4ccccc4)c[nH]3)C2)c1OC | 82
37 | Cc1cc(C(=O)NCc2nc3ccccc3s2)c(C)o1 | 7
38 | Cc1ccc(S(=O)(=O)Nc2c(S(=O)(=O)c3ccccc3)c3nc4ccccc4nc3n2CCc2ccccc2)cc1 | 100
39 | CCn1cnc2c(N3CCC[C@H](c4ccncc4)C3)ncnc21 | 77
40 | O=S(=O)(c1c(Cl)cccc1Cl)N1CCC[C@@H]1CN1CCCC1 | 8
41 | COc1ccc2c(O)cc(-c3ccccc3)nc2c1 | 1
42 | Oc1nc(N2CCOC3(CCCC3)C2)ncc1F | 53
43 | O=C(N[C@@H](Cn1nccn1)c1ccccc1)c1cc(Br)ccc1Cl | 75
44 | CC(C)(C)CC(=O)Nc1ccc2c(c1)C(N1CCCCC1)=Nc1ccccc1O2 | -4
45 | CCC(C)(C)N(C)C(=O)c1ccccc1Cl | -1
46 | O=C(C[C@@H]1NC(=O)c2ccccc2NC1=O)NCc1ccc(Cl)cc1Cl | -6
47 | Cc1noc(C)c1CN1CCNC(=O)CC1 | -14
48 | O=C(COC(F)F)N1CCc2ccncc21 | -8
49 | O=S(=O)(Nc1nncs1)c1cccs1 | -10
50 | CCOC(=O)[C@@H]1C(=O)Nc2cc(OC)ccc21 | 9
51 | Cc1[nH]ccc1C(=O)N1CC[C@]2(CCN(C(=O)OC(C)(C)C)C2)C1 | 13
52 | CCc1c(C(=O)NCc2ccc(CN3CC(C)OC(C)C3)cc2)[nH]c(C)c1C(C)=O (centres undefined) | -27

Row | SMILES | % Inhibition [%]
53 | CCn1ncc2ccc(N[C@@H](C)C3(O)CCOCC3)cc21 | 12
54 | Brc1cnn(Cc2cnc(NC3C4CCOC4C34CCC4)s2)c1 (centres undefined) | 4
55 | Cc1ccc(-c2ccnc3c(C(=O)NC4CC4)cnn23)cc1C | 4
56 | CN1CCN(c2nc(-c3cccc(C(F)(F)F)c3)nc3c2cnn3Cc2ccccc2)CC1 | -3
57 | CC(C)(C)OC(=O)NS(=O)(=O)NCc1ccccc1 | 4
58 | Cc1ccc(NC(=O)c2c(C)nc3sc(C(=O)NCc4ccccc4)c(N)c3c2-c2ccccc2Cl)c(C)c1 | 87
59 | Cc1c([C@@H](NCc2ncccc2O)C(C)C)oc2ccccc12 | 94
60 | O=C(CCCc1ccccc1)Nc1cc(C2CC2)nn1-c1nc(-c2ccccc2)cc(=O)[nH]1 | 36
61 | Cc1cnn(CCCNC(=O)c2ccc3[nH]c4c(c3c2)CCCC4)c1 | 5
62 | Cc1ccnc(Nc2ccc(N3CCNCC3)nn2)c1 | 65
63 | COC(=O)c1ccc(Nc2nc(C)c3nc(C)n(-c4ccc(C(=O)OC)cc4)c3n2)cc1 | 3
64 | CC(C)C1(C)CC(=O)N(C(C(=O)O)c2ccccc2)C1=O (centres undefined) | -6
65 | O=C(NC1CCCC1)N1CCN(S(=O)(=O)c2cccc(F)c2)CC1 | 2
66 | Cc1ccc(C(=O)N(Cc2cccc(F)c2)c2ccc(CC(=O)N[C@@H](C)c3ccccc3)cc2)cc1 | 89
67 | CCc1ccc(C2=Nc3cccnc3N(CC(=O)Nc3c(C)cc(C)cc3C)C(=O)C2)cc1 | 2
68 | COc1ccccc1Cn1cnc2c1c(=O)n(C1CCCCC1)c(=O)n2-c1ccccc1Cl | 90
69 | COc1ccccc1C1c2[nH]c3ccccc3c2C[C@H]2C(=O)N(CC(O)c3ccccc3)CC(=O)N12 (some centres undefined) | 12
70 | O=C1C2C3C=CC(C3=C3CCCCC3)C2C(=O)N1c1cccc(Cl)c1 (centres undefined) | 15
71 | CC1CCC2(CC1)N=C(c1ccccc1)C(=O)N2CC(=O)N[C@H]1CCc2ccccc21 (some centres undefined) | -4
72 | COc1cccc(-c2cc(C(=O)N3CCCN(C(=O)c4cc(-c5cccc(OC)c5)nc5ccccc45)CC3)c3ccccc3n2)c1 | -26
73 | COc1cc(CN(C)[C@H]2CCc3nnc(C4CCOCC4)n3CC2)cc(OC)c1 | 1
74 | CCN(CC(=O)Nc1ccc2c(c1)OCCO2)C(=O)CCc1c(C)noc1Cl | 5
75 | O=C(Nc1nc(CCc2c[nH]c3ccccc23)n[nH]1)c1cccnc1 | 12
76 | Cc1ccc(COc2cccc(CNC3CC3)c2)cc1 | -1
77 | Cc1nc(-c2ccc(N3CCC(NCCCn4ccnc4)CC3)cc2)cs1 | 23
78 | Cc1cccc2c(-c3cc(N)nc(N)n3)c[nH]c12 | 100

Row | SMILES | % Inhibition [%]
79 | CCOc1ccc(C/C(=C/N)c2nc(-c3ccc(Cl)cc3)cs2)cc1 | 15
80 | COc1ccc(CCc2nnc3n2CCOC3)cc1 | -1
81 | O=C(NCCCN1CCOCC1)C1C2CCCC21 (centres undefined) | 8
82 | COc1ccnc(NCc2ccc(N3CCOCC3)cc2)n1 | 10
83 | Cc1n[nH]c2ncc(NC(=O)c3ccc(CCC(F)(F)F)cc3)cc12 | 17
84 | O=C(Nc1ccc(Cl)cc1)n1c(=S)oc2cc(Br)ccc21 | 2
85 | N#CC1(c2ccccc2)c2ccccc2C(=O)c2ccccc21 | -4
86 | CC(C)(C)C(=O)NCCNC(=O)c1ccccn1 | 13
87 | C[C@@H]1C[C@@H](Nc2ccccc2)c2ccccc2N1C(=O)COc1ccc(Br)cc1 | 10
88 | CC(C)(C)OC(=O)N1CC(NC(=O)C2CC2c2ccccc2C(F)(F)F)C1 (centres undefined) | -16
89 | Cc1ccc(O)c(CNc2ccc3c(c2)OCC3(C)C)n1 | -19
90 | CC(=O)Nc1ccc(NC(=O)CCC(C)C)cc1 | -6
91 | O=C(Nc1ccncc1)c1nc(N2CCCC2)ncc1Br | -9
92 | Fc1ccc(-c2cc3c(N4CCCCC4)nccn3n2)cc1 | 12
93 | CC(C)(C)CC(=O)Nc1ccccc1C(N)=O | 13
94 | Nc1nc(C2CC(N)C2)cc(N2CCC(Oc3ccccc3Cl)CC2)n1 (centres undefined) | 65
95 | O=C(CN1CCN(Cc2ccc(F)cc2)C1=O)NC1CCCCCCC1 | 0
96 | Cc1nn(-c2ccccc2)c2c1[C@@H](c1ccc(C(F)(F)F)cc1)N(c1ccccc1)C(=O)N2 | 9
97 | CCC(C)(C)C(=O)N1CCC[C@@H]1CCc1ncc(C)n1C(C)C | 14
98 | c1ccc2[nH]c(Nc3nc4ccccc4s3)nc2c1 | 14
99 | Cc1noc(C)c1NC(=O)CCS(=O)(=O)c1ccc2ccccc2c1 | 4
100 | Cc1cc(C)c(C(=O)Cn2nc3ccc(-c4ccc(Cl)cc4)nn3c2=O)c(C)c1 | 10
101 | c1ccc(-c2cn(-c3ccccc3)c3ncnc(N4CCCC4)c23)cc1 | 13
102 | C[C@@H](C(=O)Nc1cccc2ccccc12)N1CCCCC1 | 7
103 | N#Cc1cc2cc(Cl)cnc2nc1N1CCCCC1 | 16
104 | Cc1ccc(CN2CCN(C[C@@H](O)Cn3c4ccccc4n4c(=O)cc(C)c(C#N)c34)CC2)c(C)c1 | 96
